# Measured values taken from ChEMBL document CHEMBL1961873, “Compounds: GSK PKIS; Assays: Nanosyn kinase panel” (2012).
# Assays:
# [1] = target: Mast/stem cell growth factor receptor Kit (Homo sapiens) (UniProt P10721); conditions: at 1 µM
# [2] = test system: Mast/stem cell growth factor receptor Kit (Homo sapiens), P10721 [D816V]; conditions: at 0.1 µM
# [3] = test system: Mast/stem cell growth factor receptor Kit (Homo sapiens), P10721 [D816V]; conditions: at 1 µM
# [4] = test system: Mast/stem cell growth factor receptor Kit (Homo sapiens), P10721 [T670I]; conditions: at 0.1 µM
# Sequence of Mast/stem cell growth factor receptor Kit (Homo sapiens), P10721 [T670I] (P10721 whole entry T670I): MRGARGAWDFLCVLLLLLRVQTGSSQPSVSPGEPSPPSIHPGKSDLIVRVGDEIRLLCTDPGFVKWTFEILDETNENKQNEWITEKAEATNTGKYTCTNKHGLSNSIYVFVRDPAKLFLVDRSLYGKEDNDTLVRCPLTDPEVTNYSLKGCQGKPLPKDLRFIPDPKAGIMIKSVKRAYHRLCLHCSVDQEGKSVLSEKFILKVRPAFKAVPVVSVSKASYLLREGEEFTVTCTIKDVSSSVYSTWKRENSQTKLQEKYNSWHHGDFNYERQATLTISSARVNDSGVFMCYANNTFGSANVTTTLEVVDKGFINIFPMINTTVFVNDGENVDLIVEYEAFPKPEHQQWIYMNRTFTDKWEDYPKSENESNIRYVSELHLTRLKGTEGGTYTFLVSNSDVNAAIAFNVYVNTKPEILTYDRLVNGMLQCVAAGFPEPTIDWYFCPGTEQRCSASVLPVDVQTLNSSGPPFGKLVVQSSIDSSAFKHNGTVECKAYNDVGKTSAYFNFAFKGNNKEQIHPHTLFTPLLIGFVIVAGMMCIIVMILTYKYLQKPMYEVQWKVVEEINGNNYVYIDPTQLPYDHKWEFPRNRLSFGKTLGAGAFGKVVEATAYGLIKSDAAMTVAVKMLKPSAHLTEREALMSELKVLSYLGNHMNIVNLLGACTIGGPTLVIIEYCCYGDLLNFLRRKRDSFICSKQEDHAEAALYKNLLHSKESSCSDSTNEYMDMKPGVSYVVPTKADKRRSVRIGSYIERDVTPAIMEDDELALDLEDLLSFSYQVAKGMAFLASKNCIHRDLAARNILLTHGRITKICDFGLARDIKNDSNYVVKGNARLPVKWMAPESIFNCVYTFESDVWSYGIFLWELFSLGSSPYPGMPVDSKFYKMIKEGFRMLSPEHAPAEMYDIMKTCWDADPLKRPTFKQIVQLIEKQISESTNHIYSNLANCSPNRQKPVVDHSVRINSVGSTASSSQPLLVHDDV
# [5] = test system: Mast/stem cell growth factor receptor Kit (Homo sapiens), P10721 [T670I]; conditions: at 1 µM
# [6] = test system: Mast/stem cell growth factor receptor Kit (Homo sapiens), P10721 [V560G]; conditions: at 0.1 µM
# Sequence of Mast/stem cell growth factor receptor Kit (Homo sapiens), P10721 [V560G] (P10721 whole entry V560G): as the sequence (P10721 whole entry T670I) above, with V560G, I670T counted along it
# [7] = test system: Mast/stem cell growth factor receptor Kit (Homo sapiens), P10721 [V560G]; conditions: at 1 µM
# [8] = target: Tyrosine-protein kinase Lck (Homo sapiens) (UniProt P06239); conditions: at 0.1 µM
# Sequence of Tyrosine-protein kinase Lck (Homo sapiens) (P06239 2-509 limits assumed): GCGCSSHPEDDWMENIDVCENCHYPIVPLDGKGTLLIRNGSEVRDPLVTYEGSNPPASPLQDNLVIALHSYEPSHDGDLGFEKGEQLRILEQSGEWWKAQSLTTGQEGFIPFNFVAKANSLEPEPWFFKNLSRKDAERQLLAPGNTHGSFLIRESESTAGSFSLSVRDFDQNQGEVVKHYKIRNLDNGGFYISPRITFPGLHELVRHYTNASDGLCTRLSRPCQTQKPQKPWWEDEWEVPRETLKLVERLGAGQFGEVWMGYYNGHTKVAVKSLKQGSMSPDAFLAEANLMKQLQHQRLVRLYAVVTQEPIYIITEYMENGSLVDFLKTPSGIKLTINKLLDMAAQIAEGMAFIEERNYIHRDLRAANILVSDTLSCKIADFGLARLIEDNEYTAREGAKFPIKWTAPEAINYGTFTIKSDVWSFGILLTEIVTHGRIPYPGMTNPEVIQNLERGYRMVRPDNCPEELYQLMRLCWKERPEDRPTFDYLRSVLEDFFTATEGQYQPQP
# [9] = target: Tyrosine-protein kinase Lck (Homo sapiens) (UniProt P06239); conditions: at 1 µM
# [10] = target: Leukocyte tyrosine kinase receptor (Homo sapiens) (UniProt P29376); conditions: at 0.1 µM
# Sequence of Leukocyte tyrosine kinase receptor (Homo sapiens) (P29376 whole entry): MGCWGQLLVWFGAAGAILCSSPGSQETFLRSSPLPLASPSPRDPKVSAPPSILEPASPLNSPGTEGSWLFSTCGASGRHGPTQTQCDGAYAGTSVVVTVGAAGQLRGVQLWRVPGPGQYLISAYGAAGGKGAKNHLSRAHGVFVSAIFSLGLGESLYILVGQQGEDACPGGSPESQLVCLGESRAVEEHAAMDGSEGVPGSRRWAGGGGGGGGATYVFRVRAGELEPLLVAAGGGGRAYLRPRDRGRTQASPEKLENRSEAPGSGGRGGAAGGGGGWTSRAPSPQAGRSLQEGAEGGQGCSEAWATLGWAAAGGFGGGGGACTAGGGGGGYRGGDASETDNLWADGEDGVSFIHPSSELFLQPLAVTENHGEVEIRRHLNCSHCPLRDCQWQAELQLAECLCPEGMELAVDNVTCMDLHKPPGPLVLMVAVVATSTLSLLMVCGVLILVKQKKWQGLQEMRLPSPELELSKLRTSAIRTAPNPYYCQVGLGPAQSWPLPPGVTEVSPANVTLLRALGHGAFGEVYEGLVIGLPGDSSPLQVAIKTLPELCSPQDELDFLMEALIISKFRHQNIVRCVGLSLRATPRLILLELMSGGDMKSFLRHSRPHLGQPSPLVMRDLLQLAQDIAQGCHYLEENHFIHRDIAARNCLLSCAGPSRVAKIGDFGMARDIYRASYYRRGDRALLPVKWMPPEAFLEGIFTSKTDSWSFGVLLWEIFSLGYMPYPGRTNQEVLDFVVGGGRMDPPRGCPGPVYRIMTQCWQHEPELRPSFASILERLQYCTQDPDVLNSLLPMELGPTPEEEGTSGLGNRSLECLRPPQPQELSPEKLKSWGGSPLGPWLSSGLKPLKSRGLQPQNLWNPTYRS
# [11] = target: Leukocyte tyrosine kinase receptor (Homo sapiens) (UniProt P29376); conditions: at 1 µM
# [12] = target: Tyrosine-protein kinase Lyn (Homo sapiens) (UniProt P07948); conditions: at 0.1 µM
# Sequence of Tyrosine-protein kinase Lyn (Homo sapiens) (P07948 2-512 limits assumed): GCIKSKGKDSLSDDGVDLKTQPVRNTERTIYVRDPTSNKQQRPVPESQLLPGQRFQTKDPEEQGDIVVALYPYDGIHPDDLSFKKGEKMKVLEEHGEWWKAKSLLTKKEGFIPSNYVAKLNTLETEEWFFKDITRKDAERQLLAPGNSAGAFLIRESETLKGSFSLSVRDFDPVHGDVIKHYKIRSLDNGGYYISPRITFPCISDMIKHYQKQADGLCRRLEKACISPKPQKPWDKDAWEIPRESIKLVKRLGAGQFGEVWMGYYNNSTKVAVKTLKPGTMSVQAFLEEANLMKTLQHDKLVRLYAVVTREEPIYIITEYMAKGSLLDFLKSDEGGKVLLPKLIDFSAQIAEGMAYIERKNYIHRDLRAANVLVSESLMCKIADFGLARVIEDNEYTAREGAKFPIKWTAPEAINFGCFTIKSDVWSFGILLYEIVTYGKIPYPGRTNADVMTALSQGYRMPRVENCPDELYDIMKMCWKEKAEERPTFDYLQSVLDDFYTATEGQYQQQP
# [13] = target: Tyrosine-protein kinase Lyn (Homo sapiens) (UniProt P07948); conditions: at 1 µM
# [14] = target: Tyrosine-protein kinase Lyn (Homo sapiens) (UniProt P07948); conditions: at 0.1 µM; remark: listed apart in the source
# [15] = target: Tyrosine-protein kinase Lyn (Homo sapiens) (UniProt P07948); conditions: at 1 µM; remark: listed apart in the source
# [16] = target: T1, Tyrosine-protein kinase Mer (Homo sapiens) (UniProt Q12866); conditions: at 0.1 µM
# T1 sequence (whole entry): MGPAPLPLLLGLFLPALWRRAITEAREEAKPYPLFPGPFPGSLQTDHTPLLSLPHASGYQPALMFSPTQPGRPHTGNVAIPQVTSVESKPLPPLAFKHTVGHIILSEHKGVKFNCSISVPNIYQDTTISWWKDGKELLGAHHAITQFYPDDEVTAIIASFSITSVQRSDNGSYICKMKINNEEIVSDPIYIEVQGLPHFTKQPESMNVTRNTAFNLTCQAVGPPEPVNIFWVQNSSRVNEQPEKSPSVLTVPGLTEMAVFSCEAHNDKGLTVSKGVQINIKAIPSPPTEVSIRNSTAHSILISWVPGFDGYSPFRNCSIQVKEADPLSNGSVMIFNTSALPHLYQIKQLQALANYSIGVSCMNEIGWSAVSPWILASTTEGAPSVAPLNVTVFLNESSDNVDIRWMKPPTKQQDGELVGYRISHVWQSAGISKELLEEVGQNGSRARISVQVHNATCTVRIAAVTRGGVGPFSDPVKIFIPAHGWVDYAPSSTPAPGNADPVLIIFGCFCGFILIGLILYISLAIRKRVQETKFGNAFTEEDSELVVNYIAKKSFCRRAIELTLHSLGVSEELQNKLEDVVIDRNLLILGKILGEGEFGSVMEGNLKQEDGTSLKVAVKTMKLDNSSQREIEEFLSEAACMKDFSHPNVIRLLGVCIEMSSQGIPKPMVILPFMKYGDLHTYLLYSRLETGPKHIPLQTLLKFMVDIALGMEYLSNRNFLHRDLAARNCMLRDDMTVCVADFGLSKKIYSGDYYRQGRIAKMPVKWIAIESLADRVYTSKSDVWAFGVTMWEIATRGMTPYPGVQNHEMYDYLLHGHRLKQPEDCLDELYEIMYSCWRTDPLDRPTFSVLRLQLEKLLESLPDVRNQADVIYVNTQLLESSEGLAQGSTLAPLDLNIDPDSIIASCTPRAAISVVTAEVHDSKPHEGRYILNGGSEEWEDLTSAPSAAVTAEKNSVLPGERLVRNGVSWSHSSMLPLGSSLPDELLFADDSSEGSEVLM
# [17] = target: T1, Tyrosine-protein kinase Mer (Homo sapiens); conditions: at 1 µM
# [18] = target: Hepatocyte growth factor receptor (Homo sapiens) (UniProt P08581); conditions: at 0.1 µM
# Sequence of Hepatocyte growth factor receptor (Homo sapiens) (P08581 whole entry): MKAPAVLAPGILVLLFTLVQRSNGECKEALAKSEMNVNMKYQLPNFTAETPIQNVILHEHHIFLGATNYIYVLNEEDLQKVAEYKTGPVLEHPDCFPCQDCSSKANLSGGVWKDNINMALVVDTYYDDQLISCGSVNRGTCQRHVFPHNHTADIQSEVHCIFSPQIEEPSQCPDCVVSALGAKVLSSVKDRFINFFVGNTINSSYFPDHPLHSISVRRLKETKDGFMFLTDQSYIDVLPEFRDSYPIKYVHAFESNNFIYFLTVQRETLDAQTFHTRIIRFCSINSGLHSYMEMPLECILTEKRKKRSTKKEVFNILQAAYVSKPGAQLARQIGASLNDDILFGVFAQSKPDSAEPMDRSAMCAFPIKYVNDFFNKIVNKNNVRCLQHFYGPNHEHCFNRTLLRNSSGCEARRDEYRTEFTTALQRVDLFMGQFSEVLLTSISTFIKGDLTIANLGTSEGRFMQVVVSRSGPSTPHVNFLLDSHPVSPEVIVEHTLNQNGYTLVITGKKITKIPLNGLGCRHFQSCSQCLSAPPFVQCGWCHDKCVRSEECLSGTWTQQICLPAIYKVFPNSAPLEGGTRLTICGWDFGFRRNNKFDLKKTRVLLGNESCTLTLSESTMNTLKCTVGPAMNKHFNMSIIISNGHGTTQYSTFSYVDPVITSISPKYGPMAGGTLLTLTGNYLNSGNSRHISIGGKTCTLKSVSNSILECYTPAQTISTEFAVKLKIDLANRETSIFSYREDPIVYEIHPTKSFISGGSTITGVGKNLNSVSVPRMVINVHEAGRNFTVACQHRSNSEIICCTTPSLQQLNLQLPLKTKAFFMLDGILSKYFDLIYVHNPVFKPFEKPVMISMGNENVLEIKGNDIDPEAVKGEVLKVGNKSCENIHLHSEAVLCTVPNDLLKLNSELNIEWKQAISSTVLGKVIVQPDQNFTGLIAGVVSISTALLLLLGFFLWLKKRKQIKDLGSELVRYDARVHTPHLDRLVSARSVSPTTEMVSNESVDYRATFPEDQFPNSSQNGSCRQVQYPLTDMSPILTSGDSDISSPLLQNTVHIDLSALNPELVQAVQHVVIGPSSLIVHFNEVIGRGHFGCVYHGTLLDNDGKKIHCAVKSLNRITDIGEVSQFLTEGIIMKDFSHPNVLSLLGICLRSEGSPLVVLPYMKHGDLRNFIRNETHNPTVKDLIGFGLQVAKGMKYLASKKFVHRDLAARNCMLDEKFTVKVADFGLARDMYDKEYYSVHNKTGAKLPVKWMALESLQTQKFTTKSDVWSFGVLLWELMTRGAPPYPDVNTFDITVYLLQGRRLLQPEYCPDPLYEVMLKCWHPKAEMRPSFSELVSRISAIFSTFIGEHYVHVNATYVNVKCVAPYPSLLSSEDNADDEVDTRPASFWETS
# [19] = target: Hepatocyte growth factor receptor (Homo sapiens) (UniProt P08581); conditions: at 1 µM
# [20] = target: T2, Muscle, skeletal receptor tyrosine-protein kinase (Homo sapiens) (UniProt O15146); conditions: at 0.1 µM;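 also: values are mean inhibition of MuSK from the GSK PKIS kinase screening panel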
# T2 sequence (whole entry): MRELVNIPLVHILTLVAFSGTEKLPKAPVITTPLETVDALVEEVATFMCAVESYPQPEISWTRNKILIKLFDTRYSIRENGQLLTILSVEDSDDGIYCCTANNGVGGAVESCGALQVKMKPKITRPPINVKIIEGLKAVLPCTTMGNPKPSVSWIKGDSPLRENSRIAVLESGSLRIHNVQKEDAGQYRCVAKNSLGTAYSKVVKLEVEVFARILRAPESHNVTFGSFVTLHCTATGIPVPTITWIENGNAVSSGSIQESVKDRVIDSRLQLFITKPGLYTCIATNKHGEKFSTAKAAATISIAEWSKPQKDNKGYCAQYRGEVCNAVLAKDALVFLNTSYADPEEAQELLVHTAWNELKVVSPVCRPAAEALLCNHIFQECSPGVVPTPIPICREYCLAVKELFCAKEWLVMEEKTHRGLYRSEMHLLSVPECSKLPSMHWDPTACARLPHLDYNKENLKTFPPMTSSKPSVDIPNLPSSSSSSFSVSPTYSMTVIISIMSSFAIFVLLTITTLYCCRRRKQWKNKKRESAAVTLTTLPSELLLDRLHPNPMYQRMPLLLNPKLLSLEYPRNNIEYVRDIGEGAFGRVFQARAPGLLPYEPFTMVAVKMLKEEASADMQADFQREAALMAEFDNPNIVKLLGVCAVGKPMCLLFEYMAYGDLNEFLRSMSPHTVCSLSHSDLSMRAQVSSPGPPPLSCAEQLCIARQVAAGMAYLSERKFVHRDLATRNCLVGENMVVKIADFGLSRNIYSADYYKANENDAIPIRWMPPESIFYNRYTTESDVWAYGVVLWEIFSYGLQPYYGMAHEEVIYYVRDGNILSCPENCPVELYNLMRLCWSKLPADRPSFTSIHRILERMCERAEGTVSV
# Sequence of Mast/stem cell growth factor receptor Kit (Homo sapiens), P10721 [D816V] (P10721 whole entry D816V): as the sequence (P10721 whole entry T670I) above, with I670T, D816V counted along it
# Sequence of Mast/stem cell growth factor receptor Kit (Homo sapiens) (P10721 whole entry): as the sequence (P10721 whole entry T670I) above, with I670T counted along it
SMILES,inhibition [1] [%],inhibition [2] [%],inhibition [3] [%],inhibition [4] [%],inhibition [5] [%],inhibition [6] [%],inhibition [7] [%],inhibition [8] [%],inhibition [9] [%],inhibition [10] [%],inhibition [11] [%],inhibition [12] [%],inhibition [13] [%],inhibition [14] [%],inhibition [15] [%],inhibition [16] [%],inhibition [17] [%],inhibition [18] [%],inhibition [19] [%],inhibition [20] [%]
COC(=O)c1ccc2c(c1)C(=Cc1cc(Br)c(O)c(Br)c1)C(=O)N2,16.2,-0.82,4.08,2,2.74,-3.35,0.2,5.24,15.3,6.76,34,3.81,17.1,2.84,12.9,1.09,2.17,2.4,8.25,3
CN(C)c1cc2c(Nc3ccc4c(cnn4Cc4ccccc4)c3)ncnc2cn1,3.38,4.89,2.07,3.06,-0.32,-2.8,2.75,5.16,22.6,1.81,3.01,2.67,13.5,2.82,10.6,6.16,40.9,5.12,0.45,1.76
COc1ccc(-c2nn3ncccc3c2-c2ccnc(Nc3cccc(C(F)(F)F)c3)n2)cc1,26.5,0.93,3.05,3.67,4.13,-1.16,7.05,3.91,20.3,2.17,2.59,4.45,12.7,3.78,10.3,1.45,3.23,6.61,12.1,2.37
ON=C1CCc2cc(-c3nc(C4CCNCC4)[nH]c3-c3ccncc3)ccc21,-4.25,2.66,5.8,-0.79,-1.23,-2.31,-1.75,0.93,6.86,1.01,1.88,0.17,2.43,-0.33,0.99,-0.13,2.76,0.32,4.34,-1.09
CCCN1CCCC(c2ccc(Nc3nc(Nc4cc(F)ccc4C(N)=O)c4cc[nH]c4n3)c(OC)c2)C1 (stereo not drawn),13.1,4.45,4.83,2.47,3.44,-0.05,-0.43,1.09,6.22,95,95.5,7.48,7.83,3.89,4.64,3.05,14.1,2.96,20.6,3.6
COc1cc2ncn(-c3cc(OCc4ccccc4S(C)(=O)=O)c(C#N)s3)c2cc1OC,7.97,2.49,5.22,3.82,2.96,–,0.98,23.3,69.2,4,7.89,20.4,65.6,15.1,60.9,35.4,77.1,5.94,15.6,13.2
Cc1ccc(Nc2ccnc(Nc3cccc(C(N)=O)c3)n2)cc1O,42.7,14.9,54.3,2.19,5.43,3.09,21.1,29.2,72.2,4.36,15.9,61.2,90.5,56.5,88.8,1.3,11.7,5.11,6.87,5.89
NS(=O)(=O)c1ccc(NC=C2C(=O)Nc3ccc4ncsc4c32)cc1,94.3,8.42,31,19.8,67.2,1.8,32,5.47,30.9,4.74,17.3,11.5,47.1,7.96,40.9,3.9,16.3,18.8,62.2,23.7
COc1cc(/C=N/Nc2ncnc3c2cnn3C(C)C)ccc1O,53.3,-1.37,4.07,3.16,-0.48,1.9,7.86,16.7,52.8,1.55,3.76,15.2,58.5,11.2,52.7,3.4,20.7,4.44,5.86,11.6
CN(C)CCCn1c(-c2nonc2N)nc2cnccc21,3.91,4.66,–,2.49,0.58,-1.36,-1.19,2.27,4.6,3.86,2.08,4.87,6.51,3.03,2.22,2.17,1.41,6.53,5.18,-0.43
Cc1nc(-c2ccccc2)n2nc(NCCCN3CCOCC3)ncc12,8.46,1.35,1.56,1.72,1.33,-1.38,0.39,2.08,5.01,2.89,2.41,2.4,2.59,2.14,2.72,4.66,5.5,2.77,0.32,1.84
NC(=O)c1sc(-n2cnc3ccccc32)cc1OCc1ccccc1Br,5.34,2.22,4.99,1.31,4.08,-5.3,-0.34,3.94,5.49,4.25,6.11,4.01,6.01,1.96,3.34,1.26,2.98,3.2,6.5,3.93
COc1ccc2ncnc(Nc3ccc(OCc4ccccc4)cc3)c2c1,9.52,2.81,0.98,0.74,2.49,-1.68,0.69,1.39,7.05,2.27,-0.07,2.3,6.36,1.2,4.75,2.16,12.9,-2.88,2.39,1.31
CC(C)c1ccc2c(c1)NC(=O)/C2=N/Nc1ccc(S(N)(=O)=O)cc1,31.5,-0.12,1.26,0.1,5.91,9.17,19.4,1.79,8.63,1.63,0.89,3.02,12.2,2.61,10.5,0.63,1.96,0.7,1.76,-0.51
